The values below come from PubChem BioAssay (EPA / NIEHS).

For orientation: AC50 means the concentration giving half of the maximal activity seen.

Activity calls are given as the source filed them. The calls were made as follows: active = hit-call score of the fitted dose curve at least 0.9, where 1 is the maximum; inactive = score below 0.9.

A short description of the test: ATG_NFI_CIS: Attagene CIS-FACTORIAL HepG2 Assay for human Nuclear Factor I (NFI) (AID 2282989). The conditions noted are these: HepG2 cis-regulatory reporter, NFI response element transcription; actives raise or lower the signal. Summed up: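 Reporter transcripts were measured by RT-PCR with fluorescent primer extension and capillary electrophoresis 24 h post-treatment. HepG2 cells carried transiently transfected cis-regulated reporter constructs reporting endogenous factor activity; gain or loss fitted against DMSO baseline.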
Regarding `CN(C)c1ccc(O)c2c1C[C@H]1C[C@H]3[C@H](N(C)C)C(=O)C(C(N)=O)=C(O)[C@@]3(O)C(=O)C1=C2O`, the compound was classed as inactive.

As to `CC(C)(Oc1ccc(CCNC(=O)c2ccc(Cl)cc2)cc1)C(=O)O`, the outcome was inactive.

For the compound `CC(O)C(C)O` (configuration not stated), the result was inactive.

Turning to `C=CCOc1nc(OCC=C)nc(OCC=C)n1`, the call was inactive.

On to `CCOC(=O)c1ccccc1OC`, for which the call was inactive.

For the compound `C=CC[N+](C)(C)CC=C`, the compound was classed as inactive.

On to `CC(C)(C)C(=O)c1ccccc1`, for which the outcome was inactive.

For the compound `OCCOc1cccc(OCCO)c1`, the compound was classed as inactive.

For `CC1=CC(=O)NS(=O)(=O)O1`, the result was inactive.

Regarding `Cc1ccc(C(=O)O)o1`, the compound was called inactive.

`C#C[C@]1(O)CC[C@H]2[C@@H]3CCC4=Cc5oncc5C[C@]4(C)[C@H]3CC[C@@]21C`: the AC50 is 57.1 µM (active).

Consider `CC1CCC(C(C)CS)CC1S` (configuration not stated), for which the compound was classed as inactive.

With `O=[N+]([O-])c1ccc(C=Cc2ccc([N+](=O)[O-])cc2S(=O)(=O)O)c(S(=O)(=O)O)c1`, the result was inactive.

In the case of `Cc1c(N(C)C)c(=O)n(-c2ccccc2)n1C`, the call was inactive.

On to `COCCOCCOCCOCCOCCO`, for which the call was inactive.

As to `O=C1NC(=O)c2ccccc21`, the outcome was inactive.

Consider `O=c1oc(=O)c2cc3c(=O)oc(=O)c3cc12`, for which the result was inactive.

In the case of `Nc1cc(N)cc(C(=O)O)c1`, the outcome was inactive.

Turning to `C=CC(=O)OCCOCCOCC`, the compound was called inactive.

Regarding `CCCCCCCCCCCCOCCO`, the AC50 is 56.6 µM (active).

Turning to `CC(=O)O[C@]1(C(C)=O)CC[C@H]2[C@@H]3C[C@H](C)C4=CC(=O)CC[C@]4(C)[C@H]3CC[C@@]21C`, the call was inactive.

Consider `O=C(O)C[C@H](O)C[C@H](O)/C=C/c1c(C2CC2)nc2ccccc2c1-c1ccc(F)cc1`, for which the outcome was inactive.
